The source of these data is PubChem BioAssay (NCI).

Test systems include DU-145 prostate; K-562 leukemia; MALME-3M melanoma; MDA-MB-231 breast; RXF 393 renal; SF-268 CNS; SF-295 CNS; SF-539 CNS; UACC-257 melanoma; M14 melanoma; HCT-15 colon; HT29 colon; SNB-75 CNS; SNB-19 CNS; U251 CNS; PC-3 prostate; SK-MEL-5 melanoma; UACC-62 melanoma; LOX IMVI melanoma; SK-MEL-28 melanoma.
What all share (assay): NCI-60 one-dose screen, 48 h (100 = growth as untreated, 0 = no growth, -100 = all killed)
Settings in all cases: 10 µM unless noted

Structures are written as SMILES. About 83,000 compounds went through this panel and 20% of them were active in at least one assay; those are over-represented in the sample as a whole.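 How to read the values: 0–100, growth inhibition (40 = 60% inhibited); 0, no net growth; -100 to 0, cell death (-40 = 40% of starting cells died; -100 = all dead).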 A number with no mark means an inactive call. Active and inactive are the calls of the source. The calls were made as follows: active = growth percent below 10; inactive = the rest.

Consider `COc1ccc(Cn2cc(C(=O)N=Nc3c(O)[nH]c4c(C)cccc34)nn2)cc1`, for which the growth was 60.4% with DU-145 prostate; 63.2% in the experiment with K-562 leukemia; 40.5% with MALME-3M melanoma; 51% in the experiment with MDA-MB-231 breast; 81.9% in the experiment on RXF 393 renal; 87.3% with SF-268 CNS. The growth was 111% in the experiment on SF-295 CNS; 80.1% in the experiment with SF-539 CNS; 93.7% with UACC-257 melanoma; 71.9% with M14 melanoma; 68% with HCT-15 colon; 67.4% in the experiment on HT29 colon. For the same molecule, the growth was 27.3% in the experiment on SNB-75 CNS; 97.5% in the experiment on SNB-19 CNS; 108% in the experiment with U251 CNS; 61.3% in the experiment with PC-3 prostate; 93.8% in the experiment on SK-MEL-5 melanoma; 74.1% with UACC-62 melanoma. Also, the results for the growth in the experiment with LOX IMVI melanoma and with SK-MEL-28 melanoma were 75.3% and 94.9%, respectively.

Consider `COc1cc(/C=C2\CN(S(=O)(=O)c3ccccc3)C/C(=C\c3cc(CN4CCCCC4)c(O)c(OC)c3)C2=O)cc(CN2CCCCC2)c1O`, for which the growth with DU-145 prostate was -93% (active); with K-562 leukemia it was -9.62% (active); in the experiment with MALME-3M melanoma, -77.6% (active); in the experiment with MDA-MB-231 breast it was -67.8% (active); in the experiment on RXF 393 renal it was -88.3% (active); in the experiment with SF-268 CNS it was -20.7% (active). Further, the growth with SF-295 CNS was 76.5%; in the experiment on SF-539 CNS, -84.6% (active); with UACC-257 melanoma, 83.8%; with M14 melanoma, -75.2% (active); with HCT-15 colon, -73.8% (active); with HT29 colon, -66.7% (active). Further, the growth with SNB-75 CNS was -91.7% (active); with SNB-19 CNS, -30.1% (active); with U251 CNS, -76.7% (active); in the experiment on PC-3 prostate it was -36.3% (active); in the experiment on SK-MEL-5 melanoma, -94.8% (active); in the experiment on UACC-62 melanoma, 71%. Besides, the growth in the experiment with LOX IMVI melanoma was -87% (active); in the experiment on SK-MEL-28 melanoma, -90.3% (active).

Take `CC1(C)N=C(N)N=C(N)N1c1ccc(CCCCc2ccccc2)c(Cl)c1`: the growth was 27% in the experiment on DU-145 prostate; 18% with K-562 leukemia; 52.2% with MALME-3M melanoma; 42.5% in the experiment on MDA-MB-231 breast; 30.6% in the experiment with RXF 393 renal; 19.6% with SF-268 CNS. For the same molecule, the growth was 29.6% in the experiment with SF-295 CNS; -3.79% (active) with SF-539 CNS; 3.22% (active) in the experiment on UACC-257 melanoma; 33.5% in the experiment with M14 melanoma; 20.5% in the experiment with HCT-15 colon; -11.2% (active) in the experiment on HT29 colon. The growth with SNB-75 CNS is 18.3%; with SNB-19 CNS, 21.4%; in the experiment on U251 CNS, 3.58% (active); in the experiment with PC-3 prostate it was 6.3% (active); in the experiment on SK-MEL-5 melanoma, -76.1% (active); with UACC-62 melanoma, 8.84% (active). In addition, the growth in the experiment with LOX IMVI melanoma is 8.69% (active); with SK-MEL-28 melanoma, 25.2%.

In the case of `O=C(Cc1ccc(/C=C/C(=O)c2ncc[nH]2)cc1)Nc1cc(C(F)(F)F)cc(C(F)(F)F)c1`, the growth was 86.2% in the experiment on DU-145 prostate; 18.9% in the experiment with K-562 leukemia; 92.1% with MALME-3M melanoma; 92.6% with MDA-MB-231 breast; 67.8% in the experiment with RXF 393 renal; 88.2% in the experiment on SF-268 CNS. The growth with SF-295 CNS is 93.7%; with SF-539 CNS, 73.7%; in the experiment with UACC-257 melanoma, 100%; with M14 melanoma it was 89.6%; in the experiment with HCT-15 colon it was 62.4%; with HT29 colon, 26.3%. Also, the growth was 79% in the experiment with SNB-75 CNS; 77.3% with SNB-19 CNS; 38.5% in the experiment on U251 CNS; 85.3% in the experiment on PC-3 prostate; 93.1% in the experiment on SK-MEL-5 melanoma; 80.9% with UACC-62 melanoma. Also, the growth in the experiment on LOX IMVI melanoma is 34.5%; in the experiment with SK-MEL-28 melanoma it was 104%.

Consider `CO[C@H](C(=O)[C@@H](O)[C@@H](C)O)[C@@H]1Cc2cc3cc(O[C@H]4C[C@@H](O[C@H]5C[C@@H](O)[C@H](O)C(C)O5)[C@H](O)C(C)(O)O4)cc(O)c3c(O)c2C(=O)[C@H]1O[C@H]1C[C@@H](O[C@H]2C[C@@H](O[C@H]3C[C@@H](OC)[C@H](O)C(C)O3)[C@@H](O)C(C)O2)[C@H](O)C(C)O1` (stereo not given in full), for which the growth is 17.5% with DU-145 prostate; 29.9% in the experiment on K-562 leukemia; -11.4% (active) with MALME-3M melanoma; 25.1% in the experiment with MDA-MB-231 breast; -35.1% (active) with RXF 393 renal; 34.8% in the experiment on SF-268 CNS. The growth in the experiment with SF-295 CNS is 14.4%; in the experiment with SF-539 CNS, 9.92% (active); in the experiment on UACC-257 melanoma, -16% (active); in the experiment on M14 melanoma, 34.2%; in the experiment on HCT-15 colon it was 92.8%; in the experiment with HT29 colon, 11.3%. Moreover, the growth with SNB-75 CNS is 24.5%; with SNB-19 CNS it was 24.4%; with U251 CNS, 6.61% (active); in the experiment with PC-3 prostate it was 26.3%; with SK-MEL-5 melanoma, -56.8% (active); with UACC-62 melanoma it was -39.5% (active). The growth is 2.79% (active) in the experiment with LOX IMVI melanoma and 3.39% (active) in the experiment with SK-MEL-28 melanoma.

In the case of `C=C1C(=O)O[C@H]2[C@H]1CC/C(CNC(=O)c1c[nH]c3ccc(F)cc13)=C\CC[C@@]1(C)O[C@@H]21`, the growth was -58.5% (active) in the experiment with DU-145 prostate; -19.3% (active) in the experiment with K-562 leukemia; -2.58% (active) with MALME-3M melanoma; 11.7% with MDA-MB-231 breast; -84.9% (active) with RXF 393 renal; 42.8% in the experiment on SF-268 CNS. Also, the growth in the experiment with SF-295 CNS is 67.7%; with SF-539 CNS it was -42.6% (active); in the experiment on UACC-257 melanoma, -68.4% (active); in the experiment on M14 melanoma it was -26.1% (active); in the experiment on HCT-15 colon, -69.6% (active); with HT29 colon it was -59.5% (active). The growth is 45% in the experiment with SNB-75 CNS; 61.3% with SNB-19 CNS; 31.7% in the experiment with U251 CNS; 31.8% in the experiment with PC-3 prostate; 61.4% in the experiment with SK-MEL-5 melanoma; -37.3% (active) in the experiment with UACC-62 melanoma. Also, the growth in the experiment on LOX IMVI melanoma is -88.4% (active); in the experiment on SK-MEL-28 melanoma it was -24.3% (active).

Take `O=C(CN1CCN(c2cc3c(cc2F)c(=O)c(C(=O)O)cn3C2CC2)CC1)N/N=C/c1ccco1`: the growth was 106% in the experiment with DU-145 prostate; 95% in the experiment with K-562 leukemia; 92.2% in the experiment on MALME-3M melanoma; 98.7% in the experiment on MDA-MB-231 breast; 112% in the experiment with RXF 393 renal; 93.8% in the experiment on SF-268 CNS. Moreover, the growth was 100% in the experiment on SF-295 CNS; 93.2% with SF-539 CNS; 93.9% in the experiment on UACC-257 melanoma; 96.6% with M14 melanoma; 102% in the experiment with HCT-15 colon; 104% in the experiment on HT29 colon. Besides, the growth in the experiment with SNB-75 CNS is 87.9%; in the experiment on SNB-19 CNS it was 99.7%; with U251 CNS, 96.7%; in the experiment on PC-3 prostate, 93.5%; in the experiment on SK-MEL-5 melanoma it was 94.5%; in the experiment on UACC-62 melanoma it was 93.5%. Also, the growth with LOX IMVI melanoma is 90.8%; in the experiment with SK-MEL-28 melanoma, 97.9%.
